From PubChem
A selection: hits, their analogues and other compounds. The true share with any hit is near 19%.
IL-1B inflam inh = blocks inflammasome-driven IL-1 beta release. THP-1 LPS/ATP IL-1B secretion, AlphaLISA, 16 h; stronger effect = lower value. activity change, % at 57.5 µM. hit rate 4.7% among 360,000. AID 743279; in the data active = activity change below about -50%; inconclusive = mostly about -30% to -49%
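THP-1 cells pretreated 1 hr with compounds (up to 57.5 uM final), then stimulated with LPS (250 ng/mL final) plus ATP (1.25 mM final); secreted IL-1B measured by AlphaLISA after 16 hr, decreased signal indicating inhibition.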
DT40 TDP1 CPT = DT40-hTDP1 cell growth loss with CPT; chicken DT40 Tdp1-/-;hTDP1 cells + 20 nM CPT, ATP luminescence, 48 h; Potency, µM (series often up to 46.2 µM), without a hit: at the highest dose activity change, negative = growth inhibition, usual class: inhibitors; hit rate 12% among 420,000; also: potency is read from the fitted curve at half-maximal effect; nearly all actives have a fitted effect of over 55% in size
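Chicken DT40 Tdp1-/- cells stably complemented with human TDP1 were seeded at 400 cells/well in medium containing 20 nM camptothecin, exposed to pin-transferred compounds, and grown at 37 °C for at least 48 hr. Viability was read as ATP luminescence.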
HT1080 IDH1KD tx = toxicity to HT-1080 IDH1 knockdown cells (counter line) | HT-1080 IDH1 knockdown viability, ATP luminescence, 48 h | Potency, µM (series often up to 46.1 µM), inactives show top-dose activity, negative = toxicity, hits mostly cytotoxic | hit rate 2% among 360,000 | AID 686971;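 also: potency is read from the fitted curve at half-maximal effect; 0% = DMSO wells and -100% = cell-free medium wells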
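Cytotoxicity counter-line: IDH1KD HT-1080, 48 h, CellTiter-Glo. Curves classed by r2, magnitude and activity.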
DT40 TDP1 no CPT = qHTS for Inhibitors of human tyrosyl-DNA phosphodiesterase 1 (TDP1): qHTS in cells in absence of CPT | DT40 Tdp1-/- hTDP1 cells, no CPT, ATP luminescence, 48 h | Potency, µM (top dose mostly 46.2 µM), for inactives: top-dose activity change, negative = growth inhibition, hits mostly inhibitors | hit rate 15% among 420,000 | AID 686978, 2013; also: potency is read from the fitted curve at half-maximal effect; nearly all actives have a fitted effect of over 55% in size
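Readout: luminescence from CellTiter-Glo after 30 min in the dark at RT. Cells: DT40 Tdp1-/- with stable hTDP1, 400/well. Exposure: compounds alone, ≥48 hr, 37 °C.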
HT1080NT lethal = kills 2HG-producing HT-1080-NT fibrosarcoma cells; AID 686970; hit rate 1.6% among 360,000; HT-1080-NT fibrosarcoma viability, CellTiter-Glo ATP luminescence, 48 h; Potency, µM (titrated, usually from 46.1 µM), inactives show top-dose activity, negative = less viability, most hits filed as cytotoxic;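 also: NT is the 2HG producing partner of a matched IDH1 knockdown line; potency is read from the fitted curve at half-maximal effect; 0% = DMSO-treated cells and -100% = media-only wells without cells; nearly all actives have a fitted effect of over 55% in size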
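Fibrosarcoma NT cells, 750 per well in 5% FBS RPMI, were exposed to compound for 48 hours. Viability: CellTiter-Glo luminescence.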
The depositor's hits bear a star; i = inactive; u = inconclusive; x = not tested or not shown; [ ] = another dose, or the depositor's remark. Unless noted, calls follow the shape of the dose curve; as a rule, active = well fitted curve in the direction sought with a large enough effect; inconclusive = small, poorly fitted or top-dose-only effect, or another doubt; inactive = no such curve, though single readings can be large; an effect the other way counts as inactive or inconclusive. Unless noted, % is scaled to controls: 0 for no effect and ±100 for the full control effect.

SMILES | IL-1B inflam inh | DT40 TDP1 CPT | HT1080 IDH1KD tx | DT40 TDP1 no CPT | HT1080NT lethal
Nc1nc(SCc2ccccn2)c2ncn(C3OC(CO)C(O)C3O)c2n1 (configuration not stated) | 28.7 | -5.2% | 4.3% | -2.8% | -0.7%
CCN1CCN(S(=O)(=O)c2ccc(Cl)c(C(=O)N(C)Cc3ccco3)c2)CC1 | 1.1 | u | 6.5% | u | 8.4%
O=C(/C=C/NNC(=O)c1ccc(Br)cc1)c1ccccc1 | 8.0 | 2.91µM* | u | 4.11µM* | -27.5%
O=C(CC1Sc2ccccc2NC1=O)NNc1cccc(Cl)c1Cl (configuration not stated) | -1.6 | u | u | u | u
Cn1c(=O)n(C)c2cc(S(=O)(=O)N3CCN(c4ccccc4)CC3)ccc21 | 31.8 | -10.1% | 2.4% | -22.3% | 2.6%
COc1ccc(C(=O)NCC(=O)N2CC=C(c3ccccc3)CC2)cc1OC | 7.1 | u | 1.1% | 25.9µM* | -0.8%
O=C(NCCc1ccccc1)C(=O)NCC1CCCN1S(=O)(=O)c1cccs1 (configuration not stated) | 5.2 | 23.1µM* | -0.3% | u | -5.5%
CCOC(=O)c1cc(S(=O)(=O)N2CCN(c3ccccc3OC)CC2)[nH]n1 | x | -14.8% | x | -16.6% | x
N#C/C(=C(/O)C(Cl)c1ccccc1)c1nc2ccccc2s1 (configuration not stated) | -5.2 | 6.51µM* | -25.0% | 13µM* | -16.2%
CC(=O)Nc1ccc(N2C(=O)CC(Sc3nc(C)cc(C)n3)C2=O)cc1 (configuration not stated) | 23.1 | 2.8% | 10.3% | 7.0% | 20.9%
COc1ccc(OCCNc2cc(N3CCCCC3)ccc2[N+](=O)[O-])cc1 | u | 18.4µM* | -2.8% | 23.1µM* | -12.5%
CC(=O)NCC(=O)OCN1C(=O)c2ccccc2C1=O | 17.1 | -1.3% | 14.7% | -5.9% | 17.6%
S=C(SSC(=S)N1CCOCC1)N1CCOCC1 | 17.2 | 0.0461µM* | 0.731µM* | 0.0259µM* | 1.16µM*
CCOC(=O)C1=CN(Cc2cccc(F)c2)S(=O)(=O)NC1CCc1ccccc1 (configuration not stated) | u | u | u | 25.9µM* | u
COc1cccc(S(=O)(=O)N(C)C[C@@H]2OCc3cn(nn3)CCCC(=O)N([C@H](C)CO)C[C@H]2C)c1 | -11.6 | -21.8% | 3.0% | u | 10.8%
COc1ccccc1-n1cc(CN2CCC3(CCC(CNC(=O)c4ccccc4)O3)CC2)cn1 (configuration not stated) | x | 17.1%[9.04 µM] | x | -26.6% | x
O=[N+]([O-])c1ccc(/C=C/c2ccc3cccc(O)c3n2)cc1 | 7.3 | 20.6µM* | u | 16.4µM* | u
COc1ccccc1NS(=O)(=O)c1cc(NC(=O)Nc2ccc(Cl)cc2Cl)ccc1N1CCCCC1 | -5.1 | u | -18.9% | u | 6.2%
CN1CCN(Cc2cc(COCc3ccccc3)c3cccnc3c2O)CC1 | -96.8* | 3.26µM* | u | 3.26µM* | u
O=C(CCl)NCCCN(C(=O)C(Cl)Cl)c1ccc([N+](=O)[O-])cc1 | 0.0 | 9.2µM* | u | 13µM* | u
O=C(CNS(=O)(=O)c1ccc(F)cc1)Nc1ccc(C(F)(F)F)cc1 | -23.4 | 18.4µM* | -26.5% | 18.4µM* | 1.0%[9.24 µM]
COc1ccccc1C(=O)N1CCN(CCNC(=O)C(=O)Nc2ccc(Br)c(C)c2)CC1 | -4.4 | u | -8.7% | 10.3µM* | -10.1%
CN(C)c1ncc2nc(-c3cccs3)c(=O)n(C[C@H]3CCCO3)c2n1 | x | -3.9% | x | 11.9% | x
CCn1cc(S(=O)(=O)c2cc(C)cc(C)c2)c(=O)c2cc(F)c(N3CCC(C)CC3)cc21 | x | -101.1% | x | u | x
COc1ccc(C2=C(C)C(=O)N(Cc3ccc(C(=O)Nc4cc(C)ccc4C)cc3)S2(=O)=O)cc1 | x | 18.4µM* | x | 10.3µM* | x
SMILES | IL-1B inflam inh | DT40 TDP1 CPT | HT1080 IDH1KD tx | DT40 TDP1 no CPT | HT1080NT lethal
COc1ccc(-n2c(Cc3cccn3C)nnc2SCC(=O)Nc2ccccc2)cc1 | -3.7 | -23.9% | -0.2% | -0.2% | 6.3%
c1ccc(-c2cccc(N3CC4(CCNCC4)C3)c2)cc1 | x | 9.2µM* | x | 9.2µM* | x
Cc1cccc(C)c1-n1ncc(C(=O)O)c1C1CCN(C(=O)OC(C)(C)C)CC1 | x | -0.9% | x | -2.3% | x
CCOc1ccc(NC2=NC(C(=O)NCc3ccccc3)CC(=O)N2)cc1 (configuration not stated) | 2.3 | -13.0% | 0.7% | 4.3% | 9.8%
COc1ccc(CCNC(=O)COC(=O)CSc2ccc(C(N)=O)cc2[N+](=O)[O-])cc1OC | 7.3 | -2.9% | -0.7% | 3.0% | 10.4%
O=C(NC1CCCCCC1)C(Cc1ccccc1)n1cccc1 (configuration not stated) | -61.8* | u | -2.2% | u | 21.9%
O=C1C=C(c2ccccc2)C[C@H](c2cccs2)[C@H]1n1nnc([N+](=O)[O-])n1 | -73.0* | 6.51µM* | 9.2µM* | 5.8µM* | 14.6µM*
COc1ccc(Cl)cc1Cn1c(C)c(C(=O)NCc2cccc(C(F)(F)F)c2)sc1=O | -58.7* | u | 0.6% | u | 0.0%
COc1ccc(S(=O)(=O)NCC(c2cccnc2)N2CCN(c3ccc(F)cc3)CC2)cc1C (configuration not stated) | u | 14.6µM* | -16.2% | 16.4µM* | -15.9%
COc1ccc(-c2noc(N3CCC(C(=O)Nc4cccc(OC)c4)CC3)n2)cc1 | 1.2 | 18.4µM* | -17.8% | u | -6.2%
Cc1ccc(C2=NN(C(=O)c3ccccc3F)C(c3ccccc3F)C2)cc1 (configuration not stated) | -15.6 | 20.6µM* | 13µM* | 20.6µM* | 13µM*
CCC(C)[C@H]1CNCCN1CC1(c2ccccc2)CC1 (some centres not stated) | -14.5 | 20.6µM* | -0.6% | 18.4µM* | -1.7%
CCOCCN(C(=O)c1ccccc1Cl)c1cccc(C)c1C | x | 25.9µM* | -3.6% | u | 4.2%
COc1ccccc1-c1nc2c(c(SCc3cc(C)ccc3C)n1)Cc1c(CO)cnc(C)c1O2 | x | 9.2µM* | x | 10.3µM* | x
CC(C)(C)C1CCC(=NNC(=O)CN(c2ccccc2)S(C)(=O)=O)CC1 (configuration not stated) | -15.0 | 0.8% | 20.7% | -4.8% | 15.8%
Cc1ccc(C)c(OCC(=O)Nc2ccccc2C(=O)N2CCN(C)CC2)c1 | -3.0 | -2.6% | 10.9% | -28.5% | 4.6%
NC(=O)CC(NC(=O)c1ccc(Br)cc1)c1ccc(N2CCCCCCC2)c([N+](=O)[O-])c1 (configuration not stated) | -28.6 | 20.6µM* | -20.7% | 10.3µM* | u
N#Cc1c(N)oc(-c2ccccc2)c1-c1ccccc1 | -4.1 | -6.3% | 1.3% | -12.8% | -0.3%
C[C@@H]1CCCCO[C@H](CN(C)C(=O)Cc2ccccc2)[C@@H](C)CN([C@H](C)CO)C(=O)c2cc(N(C)C)ccc2O1 | 0.4 | 3.2% | 3.2% | -0.3% | 3.2%
